Screens deposited in PubChem by National Center for Advancing Translational Sciences (NCATS).
Shown are actives, neighbours in structure and some others; about 4.7% of the full set was active somewhere.
D1 antag = antagonists of human D1 dopamine receptor. 360,000 compounds, 3.2% hits. activity change, negative = inhibition, % at 10 µM. AID 504652. HEK293 TREx D1 cells, calcium flux, dopamine EC80; stronger effect = lower value; in the data active = activity change below about -30%
Target sequence (P21728 whole entry, looked up): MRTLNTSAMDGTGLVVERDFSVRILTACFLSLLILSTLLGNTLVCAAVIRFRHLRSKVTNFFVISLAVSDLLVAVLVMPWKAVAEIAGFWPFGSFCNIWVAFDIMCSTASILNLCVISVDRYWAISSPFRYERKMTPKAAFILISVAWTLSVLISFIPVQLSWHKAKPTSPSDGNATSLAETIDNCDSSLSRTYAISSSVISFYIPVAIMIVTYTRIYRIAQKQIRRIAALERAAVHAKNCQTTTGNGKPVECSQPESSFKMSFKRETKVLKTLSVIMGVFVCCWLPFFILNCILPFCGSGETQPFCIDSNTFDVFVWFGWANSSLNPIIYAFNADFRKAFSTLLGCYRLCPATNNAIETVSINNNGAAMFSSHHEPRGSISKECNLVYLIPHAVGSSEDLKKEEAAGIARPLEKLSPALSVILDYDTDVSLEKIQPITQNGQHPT
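Cells carrying a force-coupled, tetracycline-inducible human D1 receptor report calcium flux. Each well gets a 10 s baseline, compound with 180 s monitoring, then an EC80 dopamine stimulus with a second 180 s kinetic read.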
TRHR PAM = allosterically enhances the human TRH receptor; P34981; TRHR cells, fluo-8 calcium fluorescence, EC20 TRH enhancement; enhancement, % at 2 µM; 360,000 compounds, 0.66% hits; in the data active = enhancement above about 30%
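TRHR-expressing cells loaded with fluo-8 calcium dye were read kinetically (ex 480/em 530) during compound addition, then stimulated with an EC20 of TRH (10 nM final). Enhancement of the Gq-mediated intracellular calcium response was scored.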
D1 ag = agonists of human D1 dopamine receptor | HEK293 T-REx D1 cells, calcium flux, agonist mode | activation, % at 2 µM | 360,000 compounds, 1% hits
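Tetracycline-induced HEK293 TREx D1 cells, force-coupled to calcium signalling, were dye-loaded with a no-wash calcium kit. Compound was pin-added after a 10 s baseline. Fluorescence was read kinetically at 1 cycle/s for 180 s, with calcium rises flagged as agonism.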
D1 PAM = enhances dopamine response at the human D1 receptor; P21728; HEK293 TREx D1 cells, calcium flux, dopamine EC20 potentiation; potentiation, % at 10 µM; 360,000 compounds, 0.036% hits; in the data active = potentiation above about 30%
TRHR ag = activates the human TRH receptor; TRHR cells, calcium flux fluo-8, FDSS agonist mode; P34981; activation, % at 2 µM; 360,000 compounds, 0.18% hits
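In this calcium-flux screen, cells bearing human TRHR are dye-loaded with fluo-8, baselined for 10 cycles, then exposed to library compounds; positive kinetic calcium responses during the agonist phase mark hits, with TRH as control.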
Hits are given with their value. Rule as the data show it, unless noted: active = activation above about 30%; inactive = the rest.

Screening O=C(O)CN1C(=O)NC2NC(=O)NC21 (centres undefined) returned D1 antag inactive, TRHR PAM inactive, D1 ag inactive, D1 PAM inactive and TRHR ag inactive.
For C=C(C)CC(NCc1ccco1)c1ccc(OC)cc1 (centres undefined) the results were D1 antag -35.7, TRHR PAM inactive, D1 ag inactive, D1 PAM inactive and TRHR ag inactive.
Screening O=C(/C=C/c1ccccc1Cl)Nc1nc(-c2cccs2)ns1 returned D1 antag inactive, TRHR PAM inactive, D1 ag inactive, D1 PAM inactive and TRHR ag inactive.
CCCNC(=O)OC[C@H]1O[C@H](CCO/N=C(\C)CCN2CCc3nc(-c4ccccc4)c(-c4ccccc4)cc3C2)C=C[C@@H]1Oc1ccc(OC)cc1 was read as D1 antag inactive, TRHR PAM inactive, D1 ag inactive, D1 PAM inactive and TRHR ag inactive.
Screening CCc1ccccc1NS(=O)(=O)c1ccc2c(c1)NC(=O)CC(=O)N2 returned D1 antag inactive, TRHR PAM inactive, D1 ag inactive, D1 PAM inactive and TRHR ag inactive.
Screening CCOC(=O)c1cnc2cc(C(F)(F)F)ccc2c1Nc1ccc(F)cc1F returned D1 antag inactive, TRHR PAM inactive, D1 ag inactive, D1 PAM inactive and TRHR ag inactive.
CCCn1nc(C(=O)NCc2ccccn2)c2ccccc2c1=O was read as D1 antag -39, TRHR PAM inactive, D1 ag inactive, D1 PAM inactive and TRHR ag inactive.
O=C(Oc1ccc2c(=O)c(Oc3ccc4ccccc4c3)coc2c1)c1cccnc1 was read as D1 antag -37, TRHR PAM inactive, D1 ag inactive, D1 PAM inactive and TRHR ag inactive.
`CN(CCOc1ccc(Cl)cc1)C(=O)c1ccc(S(=O)(=O)N2CCOCC2)cc1` gave D1 antag -39, TRHR PAM inactive, D1 ag inactive, D1 PAM inactive and TRHR ag inactive.
Screening COc1ccc(NS(=O)(=O)c2ccc3c(c2)NC(=O)CCS3)c(OC)c1 returned D1 antag inactive, TRHR PAM inactive, D1 ag inactive, D1 PAM inactive and TRHR ag inactive.
CCCCCc1c2c(cc(O)c1C(=O)O)OC(=O)c1c(cc(OC)cc1C(=O)CCCC)O2 was read as D1 antag -31, TRHR PAM inactive, D1 ag inactive, D1 PAM inactive and TRHR ag inactive.
`O=C(CN1c2ccccc2Sc2ccccc21)NNC(=O)Nc1ccc(Cl)cc1` gave D1 antag -36, TRHR PAM 37, D1 ag inactive, D1 PAM inactive and TRHR ag inactive.
CC(C)C(=O)Nc1c(C(=O)N2CCN(c3ncccn3)CC2)oc2ccccc12 was read as D1 antag -34, TRHR PAM inactive, D1 ag inactive, D1 PAM inactive and TRHR ag inactive.
For Cc1cc(Br)ccc1NC(=O)CN1C(=O)C2C3CC(c4ccccc4)C(C3)C2C1=O (centres undefined) the results were D1 antag -39, TRHR PAM inactive, D1 ag inactive, D1 PAM inactive and TRHR ag inactive.
Screening COc1ccc2oc(C(=O)OCC(=O)Nc3ccc(N4CCOCC4)cc3)c(C)c2c1 returned D1 antag -30.9, TRHR PAM inactive, D1 ag inactive, D1 PAM inactive and TRHR ag inactive.
Screening CCCCNCC#CCOc1cc(C)ccc1C(C)C returned D1 antag inactive, TRHR PAM inactive, D1 ag 87, D1 PAM inactive and TRHR ag inactive.
Screening CC(C(=O)Nc1ccc2c(c1)OCCO2)c1ccc([N+](=O)[O-])cc1 (centres undefined) returned D1 antag -51, TRHR PAM inactive, D1 ag 101, D1 PAM inactive and TRHR ag inactive.
CCCCCNC(=O)c1ccc2c(=O)n(CCc3ccccc3)c(=O)[nH]c2c1 was read as D1 antag inactive, TRHR PAM inactive, D1 ag inactive, D1 PAM inactive and TRHR ag inactive.
Screening CCc1ccc(NC(=O)CNS(=O)(=O)c2c(C)noc2C)cc1 returned D1 antag -31, TRHR PAM inactive, D1 ag inactive, D1 PAM inactive and TRHR ag inactive.
For Cc1ccc(-c2csc(-c3nc(-c4ccc(Br)s4)cs3)n2)cc1 the results were D1 antag inactive, TRHR PAM inactive, D1 ag inactive, D1 PAM inactive and TRHR ag inactive.
CC(=O)n1c(-c2ccccc2)c(CO)c2ccccc21 was read as D1 antag inactive, TRHR PAM inactive, D1 ag inactive, D1 PAM inactive and TRHR ag inactive.
Screening CN(C)CCNc1nc2sc3c(c2c(=O)n1-c1ccc(F)cc1)CCCCC3 returned D1 antag inactive, TRHR PAM inactive, D1 ag inactive, D1 PAM inactive and TRHR ag inactive.
CCOC(=O)c1ccccc1NC(=O)c1cc2c(s1)-c1ccccc1SC2 was read as D1 antag -45, TRHR PAM inactive, D1 ag inactive, D1 PAM inactive and TRHR ag inactive.
Screening O=C(CSc1nnc(CNC(=O)c2cccc(C(F)(F)F)c2)o1)NC1CCCC1 returned D1 antag inactive, TRHR PAM inactive, D1 ag inactive, D1 PAM inactive and TRHR ag inactive.
`O=C(Nc1ccc(N2CCN(C(=O)c3cccs3)CC2)cc1)c1ccc(Br)o1` gave D1 antag inactive, TRHR PAM inactive, D1 ag inactive, D1 PAM inactive and TRHR ag inactive.
For O=C(OCn1nnc2ccccc2c1=O)c1cc2ccccc2o1 the results were D1 antag -32, TRHR PAM inactive, D1 ag inactive, D1 PAM inactive and TRHR ag inactive.
`Cc1ccc(CNC(=O)c2nc(SCc3ccc(C)cc3)ncc2Cl)cc1` gave D1 antag inactive, TRHR PAM inactive, D1 ag inactive, D1 PAM inactive and TRHR ag inactive.
Screening CCn1c(SCC(=O)N/N=C/C=C\c2ccccc2[N+](=O)[O-])nnc1-c1ccccc1 returned D1 antag -57, TRHR PAM inactive, D1 ag inactive, D1 PAM inactive and TRHR ag inactive.
Screening CCOc1cc2sc(N3CCC(C(=O)Nc4ccc(CC)cc4)CC3)nc2cc1Br returned D1 antag inactive, TRHR PAM inactive, D1 ag inactive, D1 PAM inactive and TRHR ag inactive.
For Cc1ccc(NC(=O)COC(=O)c2ccc3c(c2)OCCO3)cc1S(=O)(=O)N1CCOCC1 the results were D1 antag inactive, TRHR PAM inactive, D1 ag inactive, D1 PAM inactive and TRHR ag inactive.
Screening CCOc1ccc(C(=O)Nc2ccc(NC(=O)c3ccccc3)cc2)cc1Br returned D1 antag inactive, TRHR PAM inactive, D1 ag inactive, D1 PAM inactive and TRHR ag inactive.
CCCOc1ccccc1C1C(C(=O)Nc2ccccc2)=C(C)Nc2nnnn21 (centres undefined) was read as D1 antag inactive, TRHR PAM 48.9, D1 ag 39.0, D1 PAM inactive and TRHR ag inactive.
